PubChem BioAssay (NCI)
Compounds without any hit were thinned out: in the full panel of roughly 83,000, 20% have a hit.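 Compound tested at a single concentration for 48 hours in 96-well plates; a percent growth value below 10 was scored as active.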 Activity calls are given as the source filed them.

System: RPMI-8226 leukemia
Experiment: NCI-60 one-dose screen, 48 h (100 = growth as untreated, 0 = no growth, -100 = all killed)
Details: 10 µM unless noted
Experimental: Growth inhibition of the RPMI-8226 human tumor cell line is measured as a screen for anti-cancer activity. Cells are grown in 96 well plates and exposed to the test compound for 48 hours. Compounds are tested at a single concentration, which is 10^-5 M for most compounds. The reported endpoint is percent growth (GI% or GIPRCNT), where numbers from 0 - 100% represent growth inhibition, and numbers from -100% - 0 represent cell death. For example, a value of 40 represents 60% growth inhibition. A value of 0 means no net growth occurred over the course of the experiment. A value of -40 indicates 40% of cells at the beginning of the experiment died by the end of the experiment. A value of -100 means all cells are dead at the end of the experiment.
NCI-60 Human Tumor Cell Lines Screen was performed using the standard one-dose NCI protocol, which is described in more detail at https://dtp.cancer.gov/discovery_development/nci-60/default.htm.
Compounds with GIPRCNT values below 10 were considered active. Activity score was based on GIPRCNT using the following formula: […]
Score is 0 for GIPRCNT values of 100 or above, 50 for GIPRCNT values of 0, and 100 for GIPRCNT values of -100.

Row | SMILES | growth
1 | CCOP(=O)(OCCCl)c1nc(-c2ccc(C)cc2)oc1NCc1ccccc1 (stereo not given) | 43.2% (inactive)
2 | O=c1c2ccccc2nc(-c2ccccc2)n1/N=C/c1ccc2ccccc2c1 | 39% (inactive)
3 | COC(=O)/C=C/c1cccc2c1C(=O)NC(C)(c1cc3ccccc3oc1=O)N2 (stereo not given) | 82.6% (inactive)
4 | COc1ccc(-c2nc3cc(C)ccc3n2CC(=O)N=Nc2c(O)[nH]c3ccccc23)cc1 | 59.3% (inactive)
5 | C=C1CC[C@@H]2[C@]3(C)COC(c4cn(-c5ccccc5)nc4-c4cccc([N+](=O)[O-])c4)O[C@@H]3CC[C@@]2(C)[C@@H]1C/C=C1/C(=O)OC[C@H]1O (stereo not given in full) | -42.4% (active)
6 | Cc1c(C(=O)NNC(=O)c2ccc(Cl)cc2)nnn1-c1ccc(Br)cc1 | 98.2% (inactive)
7 | CN(C)c1nc(NCCNS(=O)(=O)c2ccc(C(=O)/C=C/c3ccc(Cl)cc3)cc2)nc(Nc2ccc(F)cc2)n1 | -17.6% (active)
8 | Cc1cc2c(cc1Cl)C(=O)/C(=C/c1ccc(F)cc1)O2 | 97.2% (inactive)
9 | COc1ccc(NC(=O)Cn2c(O)c(N=Nc3ccc(S(N)(=O)=O)cc3)c3ccccc32)cc1 | 71.6% (inactive)
10 | CSc1ccc(NC(=O)c2ccc3nn(/C(C#N)=C/c4ccccn4)nc3c2)cc1 | -35.4% (active)
11 | N#Cc1c(-c2ccccc2Cl)cc(-c2ccc3ccccc3c2)[nH]c1=O | 61.5% (inactive)
12 | Cc1c(C(=O)NNC(=O)c2ccc(Cl)cc2)nnn1-c1ccc(Cl)cc1 | 95.7% (inactive)
13 | C#CCOc1cc(N(CC)CC)ccc1C(C(=O)NC(C)(C)C)N(C(=O)C1CCc2cc(F)ccc2O1)c1ccc(Br)cc1 (stereo not given) | 44.7% (inactive)
14 | CSc1ccc(C(=O)Nc2ccc3nnn(/C(C#N)=C/c4ccccn4)c3c2)cc1 | -40.8% (active)
15 | COc1ccc2c(c1)c(-c1cc3nc(-c4cn(C)c5ncccc45)cc(N)n3n1)cn2C | -20.6% (active)
16 | O=C(COc1ccc(NC(=O)Nc2ccc(Cl)c(Cl)c2)cc1)N=Nc1c(O)[nH]c2ccc([N+](=O)[O-])cc12 | 55.4% (inactive)
17 | CCOC(=O)C1=C(N)N(c2ccccc2)C2=C(C(=O)CC(C)(C)C2)C1c1ccccc1Cl (stereo not given) | 22.5% (inactive)
18 | Cn1cc(NC(=O)c2cc(NC(=O)c3ccc(C#Cc4ccccc4)cc3)cn2C)cc1C(=O)NCCCN1CCOCC1 | -42.6% (active)
19 | CCOC(=O)C1=C(N)N(c2ccccc2)C2=C(C(=O)CC(C)(C)C2)C1c1ccc(Cl)cc1Cl (stereo not given) | 7.77% (active)
20 | NS(=O)(=O)c1ccc(N=Nc2c(O)n(CC(=O)Nc3ccccc3Cl)c3ccccc23)cc1 | 29% (inactive)

Row | SMILES | growth
21 | COc1ccc2[nH]c(O)c(N=NC(=O)Cn3c(-c4ccccc4)nc4cc(C)ccc43)c2c1 | 10.7% (inactive)
22 | CSc1ccc(NC(=O)c2ccc3nnn(/C(C#N)=C/c4ccccn4)c3c2)cc1 | -32.6% (active)
23 | N#Cc1ccc(/C=N/NC(=O)c2[nH]c3ccc(Br)cc3c2-c2ccccc2)o1 | 3.55% (active)
24 | CSc1ccccc1NC(=O)c1ccc2nnn(/C(C#N)=C/c3ccccn3)c2c1 | -29% (active)
25 | COc1cc2oc(-c3cccc(C(=O)Nc4ccc(Cl)cc4)c3)cc(=O)c2c(OCCNC(=O)[C@H](CO)NC(=O)OC(C)(C)C)c1OC | -39.9% (active)
26 | COc1ccc(-c2c(Nn3cnnn3)no[n+]2[O-])cc1 | 42% (inactive)
27 | C[C@H](Nc1nc(NCCc2ccccc2)nc2ccccc12)c1ccccc1 | -37.5% (active)
28 | Cn1cc(-c2cc(N)n3nc(-c4cn(C)c5ncc(Br)cc45)cc3n2)c2cc(Br)cnc21 | 5.51% (active)
29 | N/C(=N\N=C\c1ccc([N+](=O)[O-])cc1)c1c(N)nc(=S)[nH]c1-c1ccc(Cl)cc1Cl | 97.3% (inactive)
30 | COc1c(F)ccc(C(=O)Nc2ccc3nc(NC(=O)C4CCCN(S(=O)(=O)c5ccc(Br)c(F)c5)C4)sc3c2)c1F (stereo not given) | 52% (inactive)
31 | CN1CCN(Cc2ccc(C(=O)Nc3cccc(C#Cc4cccc5[nH]nc(N)c45)c3)cc2C(F)(F)F)CC1 | -45.1% (active)
32 | COc1cc(OC)cc(-c2cc3ccc(N(C)C)cc3c(=O)[nH]2)c1 | 29.2% (inactive)
33 | COc1ccc(NC(=O)Cn2c(/C=C/c3cccc([N+](=O)[O-])c3)nc3ccccc3c2=O)cc1 | 124% (inactive)
34 | COc1ccc(NC(=O)Nc2ccc(OCc3ccc(F)cc3)cc2)cc1 | 88.7% (inactive)
35 | CC(=O)Nc1cccc(-c2nc3cc(-c4ccc(O)cc4)ccc3n2C)c1 | 28.4% (inactive)
36 | Cn1cc(-c2nnc(N)nc2-c2c[nH]c3ccccc23)c2cccnc21 | 43.5% (inactive)
37 | CC1(C)CC[C@]2(C(=O)O)CC[C@]3(C)C(=CCC4[C@@]5(C)C[C@@H](O)[C@@H]6OC(c7ccco7)OC[C@@]6(C)C5CC[C@]43C)C2C1 (stereo not given in full) | 15% (inactive)
38 | COc1cc(-c2nc3ccc(C)cc3[nH]2)ccc1OCc1nnc(-c2ccc(Br)cc2)o1 | -12.9% (active)
39 | CCN(CC)c1ccnc(CNCCSC(c2ccccc2)(c2ccccc2)c2ccc(OC)cc2)c1 | -55.9% (active)
40 | COc1ccc2c(c1)c(/C=N/Nc1ccc3ccccc3n1)cn2C | -26.7% (active)
